Experimental findings from ChEMBL document CHEMBL3988442, “University of Dundee, Small-Polar-MMV Screening Library” (2021) are described below.

Structures are written as SMILES. Among all 48,000 compounds or so, about 13,000 (27%) showed an effect of 50% or more. The list shows a part of the results.

The test system of the assay is Wolbachia pipientis. In words: Anti-Wolbachia Cell-Based Screen. To be noted: 5 µM. It is filed as functional. The arrangement: scale not given: in the data most compounds retested in dose-response had high values.
`CS(=O)(=O)c1nnc(NC(=O)CCc2ccc(Cl)s2)[nH]1`: the “Percent Effect” value was -11.44%. To `COc1ccc(CNc2nncs2)cc1F` belongs -12.2%; to `C[C@@H]1CN(C2CCN(c3ccccc3)CC2)CC[C@@]1(O)C1CCOCC1`, 103.2%. For `COCCO[C@@H]1CCN(c2cc(OC)ncn2)[C@H]1Cc1cnn(C)c1`, the “Percent Effect” value is on record as -2.108%. To `COc1ccc2[nH]nc(CN3CCN(Cc4cccc(F)c4)CC3)c2c1` belongs -9.903%; to `Cn1cc(C(=O)Nc2ccc3c(c2)CN(C(=O)C2CC2)CC3)nn1`, 116.9%; to `CCCNC(=O)C(C)Nc1ccc(COCC)cc1` (centres undefined), -5.955%. To `CCOC(=O)NCCC(=O)NCc1ccc(Oc2ccc(F)cc2)nc1` belongs -9.89%; to `CC1CCCN(c2ncc(C(=O)NCc3ccc(F)c(Cl)c3)c(N)n2)C1` (centres undefined), 73.04%; to `CC(C)(C)c1cc(NC(=O)C2COCCO2)n(-c2ccccn2)n1` (centres undefined), -13.16%. To `Cc1cnc(C(=O)N2CCOCC2C)cn1` (centres undefined) belongs 99.05%.

Turning to `Cc1nc(CN(C)c2nccc(C(F)(F)F)n2)cs1`, the “Percent Effect” value was -8.606%. To `CN1CCC(NC(=O)Cc2csc(C(C)(C)C)n2)CC1` belongs -5.316%; to `CC(=O)c1cccc(NC(=O)NCCc2nnc[nH]2)c1`, -18%. To `CCn1ccnc1CN(C)c1cc(C2CC2)ncn1` belongs 1.234%; to `Cc1ccc([C@]2(O)CC[C@H]3CN(Cc4cc(C)c(O)c(C)c4)C[C@H]32)nc1.O=C(O)CC(O)(CC(=O)O)C(=O)O`, -15.37%; to `Cc1cc(NC(=O)C2CCCN(C(=O)NCC(C)C)C2)ccn1` (centres undefined), 89.55%. To `Cn1nnc2cc(C(=O)NS(=O)(=O)c3cccc(C#N)c3)ccc21` belongs -4.102%; to `Cc1ccccc1C1(CNC(=O)c2cccc(S(C)(=O)=O)c2)CC1`, 2.045%; to `NS(=O)(=O)CCN(CCc1cccc(F)c1)C1CCCC1`, 101.5%.

As for `CC(C)Nc1ncnc2c1CCN(C(=O)[C@H]1CCCO1)CC2`, the “Percent Effect” value came to 89.47%. To `CC1=C[C@@H](CN2CCN(C)CC2)[C@H](C(C)C)C[C@H]1Cc1nnc(C)o1` belongs -4.667%. To `CC(C)N(C)C(=O)c1ccc(Cl)c(NC(=O)COCC2CC2)c1` belongs -4.037%; to `COc1cc(CNc2cc(-c3ccoc3C)nn2CCO)ccc1F`, 9.115%. To `CCc1ccc(C(NCC(N)=O)C(C)(C)C)o1` (centres undefined) belongs -15.62%. On to `O=C1CC(CNc2cncc(Br)c2)c2ccccc2N1` (centres undefined), for which the “Percent Effect” value is on record as 11.7%. For `COc1ccc(Cl)cc1C(=O)NCCNc1cnccn1`, the “Percent Effect” value is 117.3%. To `Cn1cc(C(=O)NC2CCCC2)c(-c2cccnc2)n1` belongs 1.647%; to `O=C(c1cccn1Cc1cccs1)N1CCSCC1`, 87.27%.
